Experimental findings from PubChem BioAssay are described below.

The nature of this assay: reducers of endogenous Her2 protein level, primary screen, SKBR3 breast tumor cells, AlphaScreen, ATP viability (AID 461).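 Further: percent of carrier control wells set as 100% viability.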 The conditions noted are these: 18-24 h, measured here: SKBR3 viability, ATP luminescence, at 10 µM. A general note: In Alpha technology, singlet oxygen from a donor bead excites a nearby acceptor bead.
With `COc1ccc(C(=O)NCc2nnc(SC)n2C2CCCCC2)cc1`, the viability (commonly a read-out of living cells in per cent, often relative to untreated cells) worked out at 104%.

Consider `Oc1ccc(Cl)cc1-c1cc(-c2ccccc2)n[nH]1`, for which the viability was 55.5%.

For `O=C(CCCn1c(=O)c2sccc2n(Cc2cc(=O)n3ccccc3n2)c1=O)NCc1ccco1`, the viability was 82.5%.

As for `COC(=O)c1cn(NC(=O)C2CCCO2)c(=O)c2ccccc12` (stereo not given), the viability was 109%.

With `CCN(CC)CCCNC(=O)c1cn(C)c2ccc(S(=O)(=O)N(C)C)cc2c1=O`, the viability worked out at 98.5%.

Consider `Cc1nnc(SCCn2c(N3CCC(Cc4ccccc4)CC3)nc3c2c(=O)[nH]c(=O)n3C)s1`, for which the viability was determined as 82.5%.

With `O=C(C(Cc1ccccc1)n1cccc1)N1CCCCCC1` (stereo not given), the viability was determined as 99%.

Regarding `O=C(Cn1nc(Cc2ccncc2)c2ccccc2c1=O)N1CCN(C(=O)c2ccco2)CC1`, the viability worked out at 98.5%.

Consider `COc1ccc(-c2nc(CS(=O)CC(=O)NCc3ccccn3)c(C)o2)cc1` (stereo not given), for which the viability is 103%.

In the case of `CCn1c(SCC(=O)Nc2ccc(Cl)cc2)nnc1C1CC1`, the viability was found to be 92.5%.

For `CCOC(=O)CN(C(=O)c1ccccc1)c1ccccc1C`, the viability was determined as 93%.

For `COC(=O)Cc1cc(=O)[nH]c(Nc2nc3ccccc3o2)n1`, the viability was found to be 104%.

Take `COc1ccc(C2CC(c3cccc(C)c3)n3ncnc3N2)cc1` (stereo not given): the viability is 87.5%.

Consider `CC1CCCCN1CCNC(=O)C1CCN(S(=O)(=O)c2cccc3cccnc23)CC1` (stereo not given), for which the viability stood at 97%.

Take `CCCCSc1nc(CCC)cc(=O)[nH]1`: the viability amounted to 86.5%.

As to `CC1(C)CC(=O)C2=C(C1)NC(=O)CC2c1ccc(N(CCC#N)CCC#N)cc1` (stereo not given), the viability is 101%.

Regarding `Cc1cccc(OCC(=O)N2CCN(C(=O)Cc3ccccc3)CC2)c1`, the viability is 102%.

As to `O=C1CC(c2cccnc2)c2cc3c(cc2N1)OCO3` (stereo not given), the viability stood at 99.5%.

Regarding `CCc1nn(CC(=O)NCCCN2CCc3ccccc3C2)c(=O)c2cc3sccc3n12`, the viability was 86%.

Consider `Cc1ccc(-c2nc3cc(NC(=O)C(C)C)ccc3o2)cc1`, for which the viability was 87%.

Consider `CC(CC(=O)NC1CCSC1=O)c1ccccc1` (stereo not given), for which the viability came out at 97%.

In the case of `COc1ccc(C2CC(c3ccc(OC)cc3)n3nc(N)nc3N2)cc1` (stereo not given), the viability is 97.5%.

As to `COC(=O)COc1cccc(NC(=O)COc2ccccc2)c1`, the viability was determined as 99.5%.

Regarding `COc1ccc(OCCSc2nc3ccccc3n2CC(=O)O)cc1`, the viability stood at 92.5%.

Consider `Cc1cccnc1-n1c(CCN2C(=O)c3ccccc3C2=O)nc2ccccc2c1=O`, for which the viability was 89.5%.

As to `CC(=O)N(c1ccc(Br)cc1)C1C=CS(=O)(=O)C1` (stereo not given), the viability came to 100%.

For the molecule `Cc1ccccc1Cn1cc(/C=N/n2cnnc2)c2ccccc21`, the viability is 100%.

Consider `CCOC(=O)N1CCN(c2cc(=O)n(-c3ccccc3Cl)c(=O)[nH]2)CC1`, for which the viability is 98.5%.

`CCCCN(C)Cc1c(O)ccc2c(-c3ccccc3)cc(=O)oc12`: the viability was found to be 89%.

For the molecule `CCCCn1c(CN2CCN(c3ccc(F)cc3)CC2)nc2c1c(=O)n(C)c(=O)n2C`, the viability amounted to 98%.

Take `CCn1c(SCC(=O)Nc2cccc(C)c2)nc2c(c1=O)SC(C)C2` (stereo not given): the viability worked out at 90%.

On to `COc1cccc(C2CC(c3ccc(C)cc3)n3nc(N)nc3N2)c1` (stereo not given), for which the viability was determined as 104%.

With `Cc1cc(C)cc(N(CC(=O)Nc2cccc(C)n2)S(=O)(=O)c2c(C)noc2C)c1`, the viability came to 88.5%.

Regarding `Cc1noc(C)c1S(=O)(=O)N1CCN(Cc2ccc3c(c2)OCO3)CC1`, the viability worked out at 82.5%.

For `Cn1c(C(=O)NCCCN2CCCCCC2)cc2c(=O)n(C)c3ccccc3c21`, the viability amounted to 80%.

As to `CS(=O)(=O)N(Cc1ccco1)CC(O)Cn1c2ccccc2c2ccccc21` (stereo not given), the viability worked out at 93.5%.

`CC(=O)Nc1ccc(S(=O)(=O)Nc2nc3c(s2)CCCC3)cc1`: the viability amounted to 106%.

As to `CCOC(=O)C(CC)Sc1ncnc2nc[nH]c12` (stereo not given), the viability is 104%.

Regarding `COc1cc2c(cc1OC)-c1nnc(C)n1C1(CCCC1)C2`, the viability is 87%.

Consider `Nc1nc2n(n1)C(c1cccc(Br)c1)CC(c1ccccc1)N2` (stereo not given), for which the viability was 93.5%.
